Activity calls are given as the source filed them.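 The calls were made as follows: active = inhibition above 30% at one or more tested concentrations in the dose response; inactive = inhibition below 30% at every tested concentration.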
Test: PhoP regulon inhibitors in S. Typhimurium, late-stage follow-up, GFP fluorescence, round 4, synthesized compounds (AID 449741)
Details: S. Typhimurium PhoP-regulated promoter-GFP fluorescence, 4 h; series mostly up to 150 µM

outcome, inactive:
O=C(Nc1ccc(Cl)cc1)N1CCCN(Cc2cccc(F)c2)C1, S=C(NCc1ccc(Cl)cc1)Nc1ccccc1Br, S=C(NCc1ccccc1)NCc1ccc(Cl)cc1, S=C(NCc1ccc(Cl)cc1)NN1CCOCC1, O=C(Nc1ccc(Cl)cc1)N1CCN(Cc2ccccc2F)C1, S=C(NCc1ccc(Cl)cc1)Nc1ccc(I)cc1, N#Cc1ccc(CN2CCCN(C(=O)Nc3ccc(Cl)cc3)C2)cc1, S=C(NCc1ccc(Cl)cc1)NC1CCCCC1, O=C(Nc1ccc(Cl)cc1)N1CCCN(Cc2cccc(Br)c2)C1, COc1cccc(CNC(=S)Nc2ccncc2)c1, FC(F)(F)c1ccc(NC(=S)NCc2ccc(Cl)cc2)cc1, S=C(NCc1ccc(Cl)cc1)Nc1ccccn1, FC(F)(F)c1ccccc1NC(=S)NCc1ccc(Cl)cc1, S=C(NCc1ccc(Cl)cc1)Nc1cccc(Br)c1, O=C(NC1CCCCC1)N1CCCN(Cc2ccccc2F)C1, S=C(NCc1ccc(Cl)cc1)NC1CCOCC1, S=C(NCc1ccc(Cl)cc1)Nc1ccncn1, S=C(NCc1ccc(Cl)cc1)Nc1ccccc1I, CN1CCN(C(=S)NCc2ccc(Cl)cc2)CC1, Cc1ccccc1NC(=O)N1CCCN(Cc2ccccc2F)C1

From PubChem BioAssay AID449741 (Southern Research Specialized Biocontainment Screening …, 2010)
